Compounds with a hit are over-represented: about 8% of the library has one in this group of screens.
MARV entry inh: inhibitors of Marburg virus binding or entry into cells | 18,000 compounds, 6.5% hits | Potency, µM (series often up to 49.2 µM), for the others: top-dose activity change, negative = inhibition, actives largely listed as inhibitors | Marburg virus pseudotype entry/binding inhibition, cell-based
LASV entry inh: Lassa virus entry inhibition. Lassa virus pseudotyped entry inhibition, cell-based qHTS. Potency, µM (doses to about 49.2 µM), inactives show at the top dose activity change, negative = inhibition, hits mostly inhibitors. 18,000 compounds, 4.1% hits. AID 720533
Active calls of the source: *; ? = inconclusive; / = not tested or not shown; ! = not confirmed by another sample; [ ] = remark or other dose. Calls follow the shape of the full dose curve; tested in HEK293 cells. % is scaled to controls: 0 for no effect and ±100 for the full control effect; potency is read from the fitted curve at half-maximal effect.

SMILES | MARV entry inh | LASV entry inh
COC(=O)C1=CO[C@@H](C)[C@@H]2CN3CCc4c([nH]c5cc(OC)ccc45)[C@@H]3C[C@H]12 | -12% | 1%
Cc1ccc(-c2cc(=O)c3cc(C)ccc3[nH]2)cc1 | 25µM* | ?
O=C(NN=C1C[C@@H](O)[C@H](O)[C@H]2[C@@H]3C(=O)N(C4CCCCC4)C(=O)[C@@H]3CC[C@@H]12)OCc1ccccc1 | -13%[8.59 µM] | -16%[8.59 µM]
CCC[C@@]1(CCc2ccccc2)CC(O)=C([C@H](CC)c2cccc(NS(=O)(=O)c3ccc(C(F)(F)F)cn3)c2)C(=O)O1 | -28% | -3%
CC1C(=O)C(Cc2cn(CCC3OCCO3)nn2)CCS(=O)(=O)N1Cc1ccc(-c2ccc(Cl)nc2)cc1 (configuration not stated) | 96% | 14%
COc1ccc2c(c1OC)CN1CCc3cc4c(cc3C1C2)OCO4 (configuration not stated) | 2%[17.8 µM] | 6%[17.8 µM]
COc1cccc(C=NNc2ncnc3c2cnn3-c2cccc(OC)c2)c1 | -19% | -45%
CCCCCC(=O)O[C@@]1(C(C)=O)CCC2C3CCC4=CC(=O)CC[C@@]4(C)C3CC[C@]21C (some centres not stated) | 10µM* | 22µM*
Cc1cc(O)c(C=O)c(O)c1C(=O)O | -2% | 0%
CCC(=O)O[C@]1(C(=O)CCl)[C@@H](C)C[C@H]2[C@@H]3CCC4=CC(=O)C=C[C@]4(C)[C@@]3(F)[C@@H](O)C[C@@]21C | ? | -26%
COc1ccc2c3c(c(=O)oc2c1)[C@H]1O[C@](CCCCN2C(=O)c4ccccc4C2=O)(Cc2cc(OC)c(OC)cc21)O3 | ? | 9%[8.59 µM]
c1ccc2c(N3CCNCC3)nc(-c3ccc4c(c3)OCO4)nc2c1 | 10µM* | -9%
COC(=O)[C@@]1(C=C2c3ccc(F)cc3[C@@H](OC)[C@@H]2C)[C@@H]2c3ccccc3O[C@@H]21 | ? | 1%[8.59 µM]
COc1ccc2c(c[n+](C)c3c4cc5c(cc4ccc23)OCO5)c1OC | 4.5µM* | 10µM*
COc1ccc([C@]23Cc4ccccc4[C@H](O2)C2=C(CC4(CCCCC4)OC2=O)O3)cc1 | 50%[8.59 µM] | 44%[8.59 µM]
O=C1C(SCCO)=C(SCCO)C(=O)c2ccccc21 | 3.5µM* | 8.9µM*
Cc1cc2c(c(-c3cnccn3)c1)OC(CNC(=O)c1cc(Cl)ccc1F)C2 (configuration not stated) | 25µM* | -2%
COc1cc2c(cc1OC)[C@@H]1O[C@](c3ccsc3)(C2)Oc2c1c(=O)oc1ccc(F)cc21 | 28%[8.59 µM] | 11%[8.59 µM]
COc1ccc2[nH]cc(CCNc3ncncc3-c3ccccc3CN(C)C)c2c1 | ? | -14%
CCn1c(-c2nonc2N)nc2c(C#CC(C)(C)O)ncc(OCC3CCNCC3)c21 | 1.8µM* | /
C=CCN1c2ccccc2[C@]23CCC(=O)N(Cc4ccco4)C2=NC(C(=O)OC)=C(C(=O)OC)[C@H]13 | -1%[8.59 µM] | -14%[8.59 µM]
COc1ccc(CCN(C)CCCOc2ccc(S(=O)(=O)c3[nH]c4ccccc4c3C(C)C)cc2)cc1OC | 4µM* | 14µM*
COC(=O)CC=C1c2ccccc2C[C@H](OC)[C@@H]1C | -1%[8.59 µM] | 2%[8.59 µM]
Oc1ccc2c3c1O[C@H]1[C@@H](O)CC[C@]4(O)[C@H](C2)N(CC2CCC2)CC[C@@]314 | -13%[17.8 µM] | -3%[17.8 µM]
COCOCCn1cc(CN2CCS(=O)(=O)N(Cc3ccc(-c4cccc(N(C)C)c4)cc3)C(C)C2=O)nn1 (configuration not stated) | 9% | 18%
SMILES | MARV entry inh | LASV entry inh
COc1ccc2[nH]cc(CCN(C)C)c2c1 | -13% | 1%
CCc1cn([C@H]2C[C@H](O)[C@@H](CO)O2)c(=O)[nH]c1=O | -9% | 5%
Cc1cc(Cl)cc2c(N=Nc3ccc(S(N)(=O)=O)cc3)c(O)[nH]c12 | -24% | -24%
CC(C)CON=C1C[C@@H](O)[C@@H](O)[C@@H]2[C@H]3C(=O)N(Cc4ccccc4)C(=O)[C@@H]3CC[C@@H]12 | 1%[8.59 µM] | -10%[8.59 µM]
Nc1nc(=S)c2ncn([C@H]3O[C@@H](CO)[C@@H](O)[C@@H]3O)c2[nH]1 | 2µM* | ?
CCN(CC)CCNC(=O)c1ccc(NS(C)(=O)=O)cc1 | 1% | 0%
O=C1NC(=O)C(c2cccc(Cl)c2)=C1Nc1ccc(Cl)c(C(=O)O)c1 | -38% | 17%
CC(C)CN(C[C@@H](OP(=O)(O)O)[C@H](Cc1ccccc1)NC(=O)O[C@H]1CCOC1)S(=O)(=O)c1ccc(N)cc1 | 0% | 0%
CC(=O)OC[C@H]1O[C@@H](n2ncc(=O)[nH]c2=O)[C@H](OC(C)=O)[C@@H]1OC(C)=O | 2µM* | 1.6µM*
CC(NCCC(c1ccccc1)c1ccccc1)c1ccccc1 (configuration not stated) | 11µM* | ?
CSc1ccc2c(c1)C(N1CCN(C)CC1)Cc1ccccc1S2 (configuration not stated) | 6.3µM* | 22µM*!
CC(C)(C)[Si](C)(C)OCCC[C@@H]1C[C@H]2C=CCOP(=O)(O1)O2 | 14% | -2%
C[C@]12C[C@@](C)(C=C1C=Cc1ccccc1)C(=O)C[C@H]2c1ccccc1 | 3%[8.59 µM] | 0%[8.59 µM]
CCC=CC[C@@]1(C(=O)OC)C=C[C@@H](C)[C@H](c2ccccc2Br)N1C(=O)C(F)(F)F | -1%[8.59 µM] | 5%[8.59 µM]
NC(=O)c1ccc2c(-c3ccnc(NCCCO)n3)c(-c3ccc(F)cc3)nn2c1 | ? | -17%
Cn1c(-c2nonc2N)nc2cnccc21 | ? | 43%
CC(C)=CCCC(C)=CCN1C(=O)[C@@]2(CC(C)=C[C@@H](COCc3ccccc3)O2)c2ccccc21 | 6%[8.59 µM] | -22%[8.59 µM]
O=C(O)Cc1ccc(CCNS(=O)(=O)c2ccc(Cl)cc2)cc1 | 9% | 4%
CN1CCN(CCC=C2c3ccccc3Sc3ccc(S(=O)(=O)N(C)C)cc32)CC1 | 10µM* | 20µM*
CC(C)c1c(C(=O)N(C)Cc2cccc3ncccc23)cnn1-c1nccc(-c2ccccc2F)n1 | 8% | ?
Cc1cnc(CNc2ncnc3ccc(-c4ccccc4CN(C)C)cc23)cn1 | -23% | 1%
C[C@@]12CC[C@H](O)C[C@@H]1CC[C@H]1[C@@H]2C[C@@H](O)[C@]2(C)[C@@H](C3=CC(=O)OC3)CC[C@]12O | 1.4µM* | 3.5µM*

Assay outcomes: PubChem, National Center for Advancing Translational Sciences (NCATS)
